In PubChem BioAssay AID1159580 (chemical genetic matrix, 2015):
Hit rate of the full screen: of about 5,500 compounds, about 2,000 (36%) were called active. About 18% were inconclusive and are not listed. Cut-off read from the data, not from the text of the source: active = normalized growth mostly below about 0.91 (no sharp cut-off); inconclusive = no clear call, values can overlap the other calls; inactive = mostly above about 0.92. This is one part of the list.

Assay: chemical genetic growth profiling, strain panel (AID 1159580);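 note: tested at 20 µM; growth read once vehicle control cultures reached saturation at 30 °C; 1 = growth at the plate median or of vehicle wells; lower values mean less growth of the strain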
Conditions: S. cerevisiae deletion strains, growth OD

Measured: normalized growth

CC(=O)OC1CC23CC24CCC(OC2OCC(O)C(O)C2O)C(C)(C)C4CCC3C2(C)CC3OC4(CC(C)C3C12C)OC(O)C1(C)OC41 (centres undefined)
inactive: locus YAL021C, strain ccr4, stronger effect = lower value 0.995 | locus YAL026C, strain drs2, stronger effect = lower value 1.01 | locus YAL030W, strain snc1, stronger effect = lower value 1 | locus YBL061C, strain skt5, stronger effect = lower value 1.01 | locus YBR009C, strain hhf1, stronger effect = lower value 0.988 | locus YBR023C, strain chs3, stronger effect = lower value 1 | locus YBR171W, strain sec66, stronger effect = lower value 1.02 | locus YBR231C, strain swc5, stronger effect = lower value 1.03 | locus YBR279W, strain paf1, stronger effect = lower value 1 | locus YCL011C, strain gbp2, stronger effect = lower value 1.01 | locus YCL016C, strain dcc1, stronger effect = lower value 0.998 | locus YCL069W, strain vba3, stronger effect = lower value 1.01 | locus YCR088W, strain abp1, stronger effect = lower value 1.01 | locus YDL005C, strain med2, stronger effect = lower value 1.02 | locus YDL040C, strain nat1, stronger effect = lower value 1 | locus YDR001C, strain nth1, stronger effect = lower value 1 | locus YDR069C, strain doa4, stronger effect = lower value 1.01 | locus YDR137W, strain rgp1, stronger effect = lower value 0.99 | locus YDR159W, strain sac3, stronger effect = lower value 1.04 | locus YDR195W, strain ref2 1 | locus YDR297W, strain sur2, stronger effect = lower value 1.01 | locus YDR334W, strain swr1, stronger effect = lower value 1.01 | locus YDR335W, strain msn5, stronger effect = lower value 1.01 | locus YDR392W, strain spt3, stronger effect = lower value 0.936 | locus YEL003W, strain gim4, stronger effect = lower value 1.01 | locus YEL037C, strain rad23, stronger effect = lower value 1 | locus YEL061C, strain CIN8 (second series), stronger effect = lower value 1.01 | locus YER015W, strain faa2, stronger effect = lower value 1.02 | locus YER016W, strain bim1, stronger effect = lower value 1.01 | locus YER111C, strain swi4, stronger effect = lower value 0.999 | locus YER155C, strain BEM2 (second series), stronger effect = lower value 1.07 | locus YFR010W, strain ubp6, stronger effect = lower value 1.03 | locus YGL167C, strain pmr1, stronger effect = lower value 0.996 | locus YGL173C, strain kem1, stronger effect = lower value 1.01 | locus YGL227W, strain vid30, stronger effect = lower value 1.01 | locus YGL240W, strain doc1, stronger effect = lower value 1.04 | locus YGL253W, strain hxk2, stronger effect = lower value 1 | locus YHR013C, strain ard1, stronger effect = lower value 0.998 | locus YHR027C, strain rpn1, stronger effect = lower value 1 | locus YHR142W, strain chs7, stronger effect = lower value 0.978 | locus YJL092W, strain hpr5, stronger effect = lower value 1.02 | locus YJL095W, strain BCK1 (second series), stronger effect = lower value 1.01 | locus YJL115W, strain asf1, stronger effect = lower value 1.01 | locus YJL129C, strain trk1, stronger effect = lower value 1 | locus YJL154C, strain vps35, stronger effect = lower value 1.01 | locus YJL164C, strain tpk1, stronger effect = lower value 0.972 | locus YJL166W, strain qcr8, stronger effect = lower value 1.01 | locus YJL187C, strain SWE1, stronger effect = lower value 0.996 | locus YKL160W, strain elf1, stronger effect = lower value 0.998 | locus YKR026C, strain gcn3, stronger effect = lower value 1.01 | locus YKR091W, strain srl3, stronger effect = lower value 1 | locus YLL001W, strain dnm1, stronger effect = lower value 1.01 | locus YLL026W, stronger effect = lower value 1.02 | locus YLL041C, strain sdh2, stronger effect = lower value 0.997 | locus YLR027C, strain aat2, stronger effect = lower value 0.997 | locus YLR221C, strain rsa3, stronger effect = lower value 1.04 | locus YLR258W, strain gsy2, stronger effect = lower value 1 | locus YLR262C, strain YPT6 (second series), stronger effect = lower value 1.02 | locus YLR320W, strain mms22, stronger effect = lower value 1.04 | locus YLR342W, strain FKS1, stronger effect = lower value 1 | locus YLR357W, strain rsc2, stronger effect = lower value 1.05 | locus YLR370C, strain arc18, stronger effect = lower value 1.01 | locus YLR384C, strain iki3, stronger effect = lower value 0.998 | locus YML120C, strain ndi1, stronger effect = lower value 0.98 | locus YMR058W, strain fet3, stronger effect = lower value 1.03 | locus YMR125W, strain sto1, stronger effect = lower value 0.985 | locus YMR129W, stronger effect = lower value 1 | locus YMR205C, strain PFK2, stronger effect = lower value 0.994 | locus YMR231W, strain pep5, stronger effect = lower value 1.01 | locus YNL071W, strain lat1, stronger effect = lower value 0.999 | locus YNL209W, strain ssb2, stronger effect = lower value 0.987 | locus YNL248C, strain rpa49, stronger effect = lower value 1.07 | locus YNL322C, strain KRE1 (second series), stronger effect = lower value 1.01 | locus YNR049C, strain mso1, stronger effect = lower value 1.02 | locus YOR001W, strain rrp6, stronger effect = lower value 1.04 | locus YOR070C, strain gyp1, stronger effect = lower value 1.02 | locus YOR080W, strain dia2, stronger effect = lower value 1 | locus YOR083W, strain WHI5, stronger effect = lower value 0.993 | locus YOR106W, strain vam3, stronger effect = lower value 0.975 | locus YOR265W, strain rbl2, stronger effect = lower value 1 | locus YOR270C, strain vph1, stronger effect = lower value 0.906 | locus YOR290C, strain snf2, stronger effect = lower value 0.959 | locus YPL051W, strain arl3, stronger effect = lower value 1.03 | locus YPL078C, strain atp4, stronger effect = lower value 0.963 | locus YPL106C, strain sse1, stronger effect = lower value 1.02 | locus YPL240C, strain hsp82, stronger effect = lower value 1.02

C=CC(C)(C)c1c2c(c(O)c3c(=O)c4ccc(O)c(O)c4oc13)C=CC(C)(C)O2
active: locus YDL035C, strain GPR1, stronger effect = lower value 0.601 | locus YDL074C, strain BRE1, stronger effect = lower value 0.615 | locus YDL192W, strain arf1, stronger effect = lower value 0.829 | locus YDR150W, strain NUM1, stronger effect = lower value 0.78 | locus YDR162C, strain NBP2, stronger effect = lower value 0.444 | locus YDR318W, strain mcm21, stronger effect = lower value 0.886 | locus YDR388W, stronger effect = lower value 0.918 | locus YER155C, strain BEM2, stronger effect = lower value 0.817 | locus YER167W, strain BCK2, stronger effect = lower value 0.871 | locus YGL086W, strain mad1, stronger effect = lower value 0.794 | locus YGL248W, strain PDE1, stronger effect = lower value 0.847 | locus YGR135W, strain pre9, stronger effect = lower value 0.891 | locus YHR129C, strain ARP1, stronger effect = lower value 0.726 | locus YHR200W, strain rpn10, stronger effect = lower value 0.894 | locus YIL066C, strain RNR3, stronger effect = lower value 0.413 | locus YIL073C, strain SPO22, stronger effect = lower value 0.424 | locus YJL095W, strain BCK1, stronger effect = lower value 0.767 | locus YJL187C, strain SWE1 (second series), stronger effect = lower value 0.81 | locus YKR001C, strain vps1, stronger effect = lower value 0.783 | locus YLR039C, strain RIC1, stronger effect = lower value 0.581 | locus YLR058C, strain SHM2, stronger effect = lower value 0.867 | locus YLR262C, strain YPT6, stronger effect = lower value 0.544 | locus YLR268W, strain sec22, stronger effect = lower value 0.812 | locus YLR330W, strain CHS5, stronger effect = lower value 0.9 | locus YLR342W, strain FKS1 (second series), stronger effect = lower value 0.4 | locus YLR371W, strain rom2, stronger effect = lower value 0.799 | locus YLR418C, strain cdc73, stronger effect = lower value 0.51 | locus YML016C, strain PPZ1, stronger effect = lower value 0.873 | locus YMR223W, strain ubp8, stronger effect = lower value 0.891 | locus YMR307W, strain GAS1, stronger effect = lower value 0.428 | locus YNL067W, strain RPL9B, stronger effect = lower value 0.843 | locus YNL233W, strain BNI4, stronger effect = lower value 0.582 | locus YNL307C, strain MCK1, stronger effect = lower value 0.799 | locus YOL006C, strain TOP1, stronger effect = lower value 0.275 | locus YOR061W, strain CKA2, stronger effect = lower value 0.78 | locus YOR069W, strain VPS5, stronger effect = lower value 0.873 | locus YOR184W, strain ser1, stronger effect = lower value 0.76 | locus YPL055C, strain LGE1, stronger effect = lower value 0.451 | locus YPR163C, strain tif3, stronger effect = lower value 0.796 | locus YPR167C, strain met16, stronger effect = lower value 0.916 | strain wtn01, stronger effect = lower value 0.839
inactive: locus YBR021W, strain FUR4, stronger effect = lower value 0.893 | locus YBR229C, strain ROT2, stronger effect = lower value 1 | locus YCL029C, strain bik1, stronger effect = lower value 0.992 | locus YDL101C, strain DUN1, stronger effect = lower value 0.929 | locus YDL185W, strain tfp1, stronger effect = lower value 0.996 | locus YDR101C, strain arx1, stronger effect = lower value 0.973 | locus YDR502C, strain sam2, stronger effect = lower value 0.948 | locus YER110C, stronger effect = lower value 1 | locus YGL078C, strain dbp3, stronger effect = lower value 0.975 | locus YGR252W, strain gcn5, stronger effect = lower value 0.823 | locus YHR079C, strain IRE1 (second series), stronger effect = lower value 1 | locus YHR094C, strain hxt1, stronger effect = lower value 1.01 | locus YIL125W, strain kgd1, stronger effect = lower value 0.984 | locus YIR030C, strain dcg1, stronger effect = lower value 1 | locus YJL134W, strain LCB3, stronger effect = lower value 0.987 | locus YJL168C, strain set2, stronger effect = lower value 0.99 | locus YKL009W, strain mrt4, stronger effect = lower value 0.938 | locus YKL068W, stronger effect = lower value 0.996 | locus YKL085W, strain MDH1 (second series), stronger effect = lower value 0.978 | locus YKL085W, strain MDH1, stronger effect = lower value 0.978 | locus YLR102C, strain apc9, stronger effect = lower value 1.01 | locus YML032C, strain rad52, stronger effect = lower value 0.954 | locus YML124C, strain tub3, stronger effect = lower value 1.02 | locus YMR078C, strain ctf18, stronger effect = lower value 0.984 | locus YMR263W, strain SAP30, stronger effect = lower value 0.92 | locus YNL250W, strain rad50, stronger effect = lower value 1.03 | locus YNL271C, strain bni1, stronger effect = lower value 0.992 | locus YNL298W, strain CLA4, stronger effect = lower value 1 | locus YNR052C, strain pop2, stronger effect = lower value 0.93 | locus YOL012C, strain htz1 0.242 | locus YOL147C, strain pex11, stronger effect = lower value 0.943 | locus YOR136W, strain idh2, stronger effect = lower value 0.97 | locus YOR144C, strain elg1, stronger effect = lower value 0.983 | locus YOR316C, strain cot1, stronger effect = lower value 0.986 | locus YPL241C, strain CIN2, stronger effect = lower value 0.952 | locus YPR119W, strain clb2, stronger effect = lower value 1.01 | locus YPR141C, strain kar3, stronger effect = lower value 1
